Screens from PubChem BioAssay.
Giardia FBPA inh: qHTS Assay for Inhibitors of Fructose-1,6-bisphosphate Aldolase from Giardia Lamblia | A8B2U2 | purified Giardia FBPA | Potency, µM (top dose mostly 59.6 µM), for the others: at the top dose activity, negative = inhibition, usual class: inhibitors | hit rate 0.71% among 290,000 | AID 2451, 2010; also: potency is read from the fitted curve at half-maximal effect; % is scaled to controls: 0 for no effect and ±100 for the full control effect; nearly all actives have a fitted effect of over 55% in size
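Giardia FBPA (40 nM reagent) was preincubated 10 min at RT with compound (up to 57.5 uM final), then substrate plus GAPDH/TPI/NAD/arsenate coupling system with diaphorase/resazurin was added; resorufin fluorescence (525/598 nm) was read after 20 min.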
LmPK inh: qHTS Assay for Inhibitors of Leishmania Mexicana Pyruvate Kinase (LmPK). purified LmPK, Kinase-Glo ATP luminescence, 1 h. Q27686. AID 1721, 2009. Potency, µM (highest dose often 57.5 µM), for the others: top-dose activity change, negative = inhibition, usual class: inhibitors. hit rate 0.37% among 290,000; also: potency is read from the fitted curve at half-maximal effect; % is scaled to controls: 0 for no effect and ±100 for the full control effect
Target sequence (Q27686 whole entry, looked up): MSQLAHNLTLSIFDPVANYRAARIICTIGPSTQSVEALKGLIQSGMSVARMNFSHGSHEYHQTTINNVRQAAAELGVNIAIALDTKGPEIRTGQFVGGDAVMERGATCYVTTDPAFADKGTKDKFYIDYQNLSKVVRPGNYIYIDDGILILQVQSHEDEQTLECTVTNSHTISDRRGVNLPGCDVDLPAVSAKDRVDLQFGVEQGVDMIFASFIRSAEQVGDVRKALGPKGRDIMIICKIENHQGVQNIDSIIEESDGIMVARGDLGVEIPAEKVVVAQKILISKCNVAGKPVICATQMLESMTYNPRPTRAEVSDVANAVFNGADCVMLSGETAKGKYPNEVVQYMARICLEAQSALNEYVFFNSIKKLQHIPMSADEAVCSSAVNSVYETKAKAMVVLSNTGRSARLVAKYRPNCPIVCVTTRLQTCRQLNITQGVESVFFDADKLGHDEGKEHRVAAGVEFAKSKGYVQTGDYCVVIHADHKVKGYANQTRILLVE
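qHTS format; LmPK 0.1 nM; substrates PEP 0.5 mM and ADP 0.1 mM. One-hour room-temperature incubation, then coupled luciferase luminescence; 0.5 nM enzyme wells mark activation.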
RE007 growth inh: qHTS Assay for Inhibitors of the HIV-1 protein Vpr. S. pombe RE007 Vpr strain, BacTiter-Glo ATP luminescence, 24 h. Potency, µM (titrated, usually from 92.2 µM), inactives show top-dose activity change, negative = less growth, most hits filed as inhibitors. hit rate 0.21% among 360,000. AID 651644, 2012; active = well fitted falling curve with a large enough effect; inconclusive = small, poorly fitted or top-dose-only effect; inactive = no such curve, though single readings can be large or run the other way; also: potency is read from the fitted curve at half-maximal effect; % is scaled to controls: 0 for no effect and ±100 for the full control effect; nearly all actives have a fitted effect of over 50% in size
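Fission yeast strain RE007, carrying one chromosomally integrated HIV-1 vpr copy, was seeded at OD 0.01 in PMG+AL medium with 23 nL pinned compound. After 24 h at 30 °C and 99% humidity, viability was read by BacTiter-Glo luminescence.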
TbPYK inhibitor: qHTS of Trypanosoma Brucei Inhibitors. pyruvate kinase (Trypanosoma brucei), Q57TT1. TbPYK enzyme, Kinase-Glo Plus ATP luminescence, 45 min. Potency, µM (titrated, usually from 76.8 µM), for inactives: at the highest dose activity, negative = inhibition, hits mostly inhibitors. hit rate 0.12% among 410,000; also: potency is read from the fitted curve at half-maximal effect; % is scaled to controls: 0 for no effect and ±100 for the full control effect; nearly all actives have a fitted effect of over 50% in size
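T. brucei PYK with substrate was exposed to pin-transferred compounds across a concentration series, then started with 130 uM ADP (final). After 45 min at room temperature, Kinase-Glo Plus luminescence was read, normalized and curve-fitted.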
Shiga toxin inh: A qHTS for Small Molecule Inhibitors of Shiga Toxin. Vero cells, Shiga toxin protein synthesis inhibition reporter. inhibition, % at 38.7 µM. hit rate 9.2% among 290,000; in the data active = inhibition mostly above about 28%, no sharp cut-off; inactive = mostly below about 43%; also: 0% is about no effect
CHX counter: Cycloheximide Counterscreen for Small Molecule Inhibitors of Shiga Toxin. cell reporter, cycloheximide protein synthesis inhibition counterscreen. max response, %. hit rate 12% among 300,000. AID 2314, 2010; in the data active = max response mostly above about 13%, no sharp cut-off; inactive = mostly below about 14%; also: read at 38.3 µM for the half of the compounds with a filed dose; 0% is about no effect
The depositor's hits bear a star; ? = inconclusive; nt = not tested or not shown. This is one part of a sample in which hits are shown more often than they occur. Unless noted, calls follow the shape of the dose curve; as a rule, active = well fitted curve in the direction sought with a large enough effect; inconclusive = small, poorly fitted or top-dose-only effect, or another doubt; inactive = no such curve, though single readings can be large; an effect the other way counts as inactive or inconclusive.

SMILES	Giardia FBPA inh	LmPK inh	RE007 growth inh	TbPYK inhibitor	Shiga toxin inh	CHX counter
c1ccc(CNc2ncn[nH]2)cc1	nt	nt	-11%	-4%	nt	nt
O=C(O)c1cccc(NC(=O)c2cccc(NC(=O)C3CCCO3)c2)c1 (configuration not stated)	4%	-9%	1%	-4%	-19	1
COC(=O)c1ccc2[nH]ccc2c1	19%	0%	-5%	-10%	14	1
CCOC(=O)NC(=O)/C(C#N)=C/c1ccc(N(C)C)cc1	-2%	-3%	30%	-3%	30	36*
COCCN1CCN(C(=O)C2CCC(=O)N(CCc3cccc(F)c3)C2)CC1 (configuration not stated)	nt	-1%	8%	-3%	-3	0
COc1ccc(-n2c3c(cc(-c4nc(-c5ccc(Cl)cc5)cs4)c2=O)C(=O)CC(C)(C)C3)cc1Cl	nt	nt	nt	-1%	nt	nt
CC1CN(S(=O)(=O)c2ccccc2)C(C)N1C(=O)N1CCOCC1 (configuration not stated)	3%	-6%	-2%	2%	-1	-4
Cc1cc(NS(=O)(=O)c2ccc(NC(=O)/C=C/c3c(F)cccc3Cl)cc2)no1	-11%	-3%	4%	-4%	-2	-5
CCOc1ccccc1NC(=O)c1ccc2c(c1)CCN2S(C)(=O)=O	nt	nt	nt	-4%	nt	nt
O=C(NN1CCOCC1)c1ccc(Cl)c([N+](=O)[O-])c1	4%	0%	2%	6%	62*	27*
O=C(C[C@@H]1C=C[C@H](NC(=O)Cc2ccccn2)[C@@H](CO)O1)NCCc1ccccc1	nt	nt	3%	nt	nt	nt
CCCCn1cc2c(c1-c1ccc(Cl)cc1)c(=O)n(C)c(=O)n2C	nt	nt	nt	6%	nt	nt
Cc1nn(C)c(C)c1/C=N/NC(=O)c1csc2ccccc12	-3%	6%	3%	-5%	24	18*
O=C(NCc1cccnc1)C1CC(c2ccccc2Cl)=NO1 (configuration not stated)	-1%	4%	7%	0%	45	2
O=c1c2ccccc2nc(SCc2ccccc2)n1Cc1ccco1	5%	2%	6%	0%	110	36*
Cc1ccc(C(=O)Nc2nccs2)cc1	-7%	?	?	1%	116*	37*
COc1ccccc1NC(=O)C(=O)NCCc1csc(-c2cccc(F)c2)n1	nt	nt	nt	3%	nt	nt
c1ccc(CNc2ccc(CNc3ncn[nH]3)cc2)cc1	9%	-2%	-19%	2%	24	18*
CC(=O)c1cccc(NC(=O)CCCSc2ccccc2)c1	13%	1%	0%	2%	20*	9
Cc1cc(C)nc(S/C=C/C(=O)c2ccccc2F)n1	3%	-1%	38%	-3%	119*	54*
COc1ccc(C(=O)OCCN2C(=O)c3ccccc3C2=O)cc1	-2%	0%	-12%	0%	54*	17
O=C1NCC2=C1C(c1ccc(Br)cc1)Nc1ccccc1N2 (configuration not stated)	-11%	-5%	14%	-13%	77*	22*
COc1cc(CNc2ccc(O)cc2)cc(Br)c1OCc1ccccc1F	16µM*	0%	-12%	?	5	1
CC(C)CCOc1ccc(C2=NNC(=O)CC2)cc1	4%	-8%	37%	-8%	43*	26*
COc1ccccc1N(CC(=O)Nc1cc(C)cc(C)c1)S(C)(=O)=O	nt	nt	nt	7%	nt	nt
C=CCN(CC=C)CCOc1ccc(OC(C)C)cc1	?	-6%	-11%	17%	84*	18*
CCCOc1ccc(-c2cccc(NS(=O)(=O)c3ccc(CC)cc3)c2)nn1	nt	nt	nt	-2%	nt	nt
